Measurements: PubChem BioAssay AID686978 (National Center for Advancing Translational Sciences (NCATS), 2013)
About 64,000 (15%) of roughly 420,000 compounds were called active. Another 27% or so got no clear call; they are omitted. Calls come from the whole dose curve; as a rule, active = well fitted inhibition curve with a large enough effect; inconclusive = small, poorly fitted or top-dose-only effect; inactive = flat fitted curve, though single readings scatter. Only a sample is shown. Entries that show only a call come without a potency.

Test: qHTS for Inhibitors of human tyrosyl-DNA phosphodiesterase 1 (TDP1): qHTS in cells in absence of CPT; note: nearly all actives have a fitted effect of over 55% in size
Details: DT40 Tdp1-/- hTDP1 cells, no CPT, ATP luminescence, 48 h; activity change, negative = growth inhibition: at 46.2 µM (top of the series)
In short: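 Seeded 400 DT40-hTDP1 cells/well (vehicle DMSO, no 20 nM CPT); pinned compounds; ≥48 hr at 37 °C; CellTiter-Glo luminescence as viability measure.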
Potency is the fitted concentration of half-maximal effect.

| SMILES | Potency |
| --- | --- |
| O=C(NCCN1CCCC(O)C1)c1cc(COc2c(F)cccc2F)on1 (stereo not given) | inactive |
| CCCc1cc(=O)[nH]c(SCC(=O)Nc2sc3c(c2C#N)CCCC3)n1 | inactive |
| Cc1ccc2c(=O)cc(C(=O)NCCc3ccc(S(N)(=O)=O)cc3)oc2c1C | inactive |
| CCOc1cc(/C=C2/C(=N)N3OC(C)=CC3=NC2=O)ccc1OC | inactive |
| CCc1ccc(N(C(=O)c2csnn2)C(C(=O)NC2CCCCC2)c2ccncc2)cc1 (stereo not given) | inactive |
| CC(C(=O)NC1CCCC1)N(c1ccc(Oc2ccccc2)cc1)S(C)(=O)=O (stereo not given) | inactive |
| CCOC(=O)C1CSC(CC(=O)Nc2ccc(OCC)cc2)C(=O)N1 (stereo not given) | inactive |
| COc1cccc(CNn2cn[nH]c2=S)c1OCc1ccccc1 | inactive |
| CCN(CC)C(=O)CSc1nnc(-c2ccc(S(=O)(=O)NCc3ccccc3Cl)cc2)o1 | inactive |
| CCN(CC)c1ccc(/C=N/NC(=O)c2cnccn2)c(O)c1 | 4.11 µM (active) |
| CN(C)c1ccc(-n2cccc2/C=N/n2cnnc2)cc1 | inactive |
| C=CCC[C@@H](Cc1ccc(F)cc1)C(=O)OC[C@H](Cc1c[nH]c2ccccc12)NC(=O)[C@@H](CC=C)CC(=O)N(CCO)Cc1ccccc1 | 16.4 µM (active) |
| CCc1cccc(CC)c1NC(=S)NCc1ccc2[nH]c(C)cc2c1 | 18.4 µM (active) |
| COC(=O)c1cc(NC(=O)CCc2c(C)nc3c4c(C)cc(C)nc4nn3c2C)cc(C(=O)OC)c1 | inactive |
| COc1ccc(-c2ccc(CN3C(CC(C)C)C(=O)N(Cc4cn(CC5CCCCC5)nn4)CCS3(=O)=O)cc2)cn1 (stereo not given) | 18.4 µM (active) |
| CC1Cc2ccccc2N1C(=O)CSc1nnc(C2CC2)n1C (stereo not given) | inactive |
| Cc1occc1C(=O)Nc1nnc(-c2ccncc2)s1 | inactive |
| Cc1cc(C)cc(N(CCC#N)C(=O)CN2C(=O)NC3(CCCC3)C2=O)c1 | inactive |
| Cc1cccc(N2CCN(C(=O)c3cc4c(=O)[nH]c5ccccc5c4n3C)CC2)c1C | 18.4 µM (active) |
| CCSc1nnc2c(n1)OC(c1ccc(OCC(=O)O)cc1)Nc1ccccc1-2 (stereo not given) | inactive |
| COc1ccc(CCOC2OC(CO)C(OC(=O)/C=C/c3ccc(O)c(OC)c3)C(O[C@H]3O[C@@H](C)[C@H](O)[C@@H](O)[C@H]3O)C2O)cc1O (stereo not given in full) | inactive |
| O=C(NCCC1CCCCN1S(=O)(=O)c1ccccc1)C(=O)NCC1CCCO1 (stereo not given) | inactive |
| O=C(NC1CCCCC1)c1ccc2c(=O)n(CC3CCCO3)c(=O)[nH]c2c1 (stereo not given) | inactive |
| Cc1cc(O)c(Sc2ccccc2)c(=O)o1 | inactive |
| CC(=O)N1c2ccc(S(=O)(=O)N3CCC(C(=O)NCc4ccc(F)cc4)CC3)cc2CC1C (stereo not given) | inactive |

| SMILES | Potency |
| --- | --- |
| N#Cc1c(-c2cccs2)nc(SCC(=O)c2ccc(Br)cc2)[nH]c1=O | inactive |
| Cc1nc(COc2cccc(Cl)c2)sc1C(=O)/C=C/N(C)C | inactive |
| COc1ccc(/C=N\NC(=O)c2sc(N)nc2C)cc1OC | inactive |
| Cc1ccc(CCNC(=O)CN2C(=O)CSc3ccc(S(=O)(=O)N4CCOCC4)cc32)cc1 | 20.6 µM (active) |
| COc1ccc(/C=C2\SC(=S)N(CCC(=O)Nc3ccccn3)C2=O)cc1OC | inactive |
| CCc1nnc(NS(=O)(=O)c2ccc(NC(=S)NC(=O)c3cccs3)cc2)s1 | inactive |
| Cc1c(Cl)cccc1NC(=O)CC1SC(=NCC2CCCO2)NC1=O (stereo not given) | inactive |
| COc1cccc(NC(=O)CN2CCN(CC(=O)Nc3ccccc3Cl)CC2)c1 | inactive |
| COc1ccc(/C=C/CN2CCN(Cc3ccc(C)cc3)C(CCO)C2)cc1 (stereo not given) | inactive |
| O=C(NCc1ccco1)C1CCCN(S(=O)(=O)c2cnc[nH]2)C1 (stereo not given) | inactive |
| Cc1cccc(OCc2nnc(SCC(=O)N3CCN(C(=O)c4ccco4)CC3)n2C)c1C | inactive |
| COCc1cc(C)nc(SCC(=O)Nc2cccc(C)c2)c1C#N | inactive |
| Cc1ccc(NC(=O)CCCNC(=O)c2ccc(Cl)cc2)cc1S(=O)(=O)N1CCOCC1 | inactive |
| CCOC(=O)N1CCC(NC(=O)CCc2cn(C)c3ccccc23)CC1 | inactive |
| CCc1c(C)c2ccc(OC3CCCCC3=O)cc2oc1=O (stereo not given) | inactive |
| CCOc1ccc2nc(NCCNC(=O)C(C)(C)C)c(C)cc2c1 | inactive |
| CSc1ncnc2c1ncn2CCCNCc1cccs1 | inactive |
| Cc1ccc(Cl)cc1NC(=O)CN1CCN(S(=O)(=O)N2CCOCC2)CC1 | inactive |
| Cc1cccc(NC(=O)CSc2nc(-c3ccco3)cc(C(F)(F)F)n2)c1C | 9.2 µM (active) |
| CCc1c(C)n([O-])c2c([n+]1=O)CCCCC2 | inactive |
| CCOc1cc(N2CCOCC2)c(OCC)cc1NC(=O)c1ccc(C)s1 | 2.06 µM (active) |
| CC1=C(c2ccc(C)cc2)S(=O)(=O)NC1=NCCCN1CCN(c2cc(C)ccc2C)CC1 | 3.66 µM (active) |
| Cc1ccc(N(C(=O)c2ccc(CN3CCOCC3)o2)C(C(=O)NCCC(C)C)c2cccs2)c(C)c1 (stereo not given) | inactive |
| O=C(O)C1C2C=CC(C2)C1C(=O)NCc1ccccc1 (stereo not given) | inactive |
| COc1ccc(C(=O)NNC(=O)c2cnccn2)cc1[N+](=O)[O-] | inactive |

| SMILES | Potency |
| --- | --- |
| Cc1cc(C)cc(OCC(=O)OCC(=O)NC2CCCC2)c1 | inactive |
| CSc1ccc(/C=N/N2CCN(Cc3ccccc3Cl)CC2)cc1 | inactive |
| O=C(CSc1ccc(-c2ccc(F)cc2)nn1)Nc1ccc2c(c1)OCCO2 | inactive |
| NC(=O)CSc1nnc(NC(=O)c2ccc3ccccc3c2)s1 | inactive |
| CC(C)c1ccc(Cn2c(COc3ccccc3)nc3ccccc32)cc1 | 20.6 µM (active) |
| Cc1ccc(-c2c[n+](CC(=O)Nc3ccccc3)c3n2CCC3)cc1 | 11.6 µM (active) |
| CCc1ccc(-c2nc(SCC(=O)NC3CCCC3)n[nH]2)cc1 | 23.1 µM (active) |
| CCCCC/C=C/C1=CC(=O)C[C@H](c2ccc(Cl)cc2)C1 | inactive |
| CC1(C)C(c2cccs2)=[N+]([O-])C2(CCCCC2=O)N1O (stereo not given) | inactive |
| O=C(CN1C(=O)NC2(CCCC2)C1=O)Nc1ccc(F)c(F)c1F | inactive |
| OC(COc1ccc2ccccc2c1)CN1CCOCC1 (stereo not given) | inactive |
| CCN(CC)S(=O)(=O)c1ccc(N(C)Cc2ccc(C(F)(F)F)cc2)nc1 | 13 µM (active) |
| CCOC(=O)Cn1c2c(c(-c3ccccc3OC)cc1=O)CCCC2 | inactive |
| N#C/C(=C1\CCCN1)c1nc(-c2ccccc2)cs1 | inactive |
| O=C(NC1CCN(C(=S)Nc2ccc(Cl)cc2)CC1)C1CCCCC1 | inactive |
| CN[C@@H]1[C@@H](O)[C@@H](O[C@@H]2[C@H](O)[C@H](O[C@H]3OC(CN)=CC[C@H]3N)[C@@H](N)C[C@H]2N)OCC1(C)O (stereo not given in full) | inactive |
| O=C(O)CSCC(=O)Nc1cccc(C(F)(F)F)c1 | inactive |
| O=C(NCCCN1CCCC1=O)C(=O)NCC1OCCN1S(=O)(=O)c1ccc(Br)cc1 (stereo not given) | 0.411 µM (active) |
| Cc1ccc([C@@H]2CC(=O)[C@@H]3CN(S(=O)(=O)c4ccc(C)cc4)[C@H](c4ccccc4F)C[C@@H]3N2S(=O)(=O)c2ccc(Cl)cc2)cc1 | inactive |
| COc1ccc(N(CC(=O)Nc2ccc(F)c(F)c2)S(=O)(=O)c2c(C)[nH]c(=O)[nH]c2=O)cc1 | inactive |
| COc1ccc(OC)c(CCNC(=O)CCCn2c(=O)c3cccn3c3cccnc32)c1 | 20.6 µM (active) |
| CC(C)/C=N/NC(=O)c1cc(Br)ccc1O | inactive |
| CCN(CC)c1ccc(C2C(C(N)=O)=C(C)Nc3nc(SCc4ccccc4)nn32)cc1 (stereo not given) | inactive |
| Cc1ccc(NS(=O)(=O)c2c(C)[nH]c(=O)[nH]c2=O)cc1C | inactive |
| COC(=O)C[C@H]1C[C@@H]2c3cc(NC(=O)Nc4ccccc4)ccc3O[C@@H]2[C@@H](CO)O1 | inactive |

| SMILES | Potency |
| --- | --- |
| CCCCOc1ccc(CN2C(=O)C(=O)c3cc(Br)cc(C)c32)cc1OC | 1.16 µM (active) |
| CC(C)c1nnc(NC(=O)CCC(=O)N2CCN(c3cccc(Cl)c3)CC2)s1 | inactive |
| CCOC(=O)C1CCN(Cc2ccc(-c3ccccc3)cc2)CC1 | inactive |
| COCCNC(=O)CCCN1C(=O)c2ccccc2Sc2ncccc21 | inactive |
| O=C(c1ccc(Br)o1)N(c1ccccn1)C1CCCCC1 | 23.1 µM (active) |
| Cc1ccc(CNS(=O)(=O)c2ccc(-c3cc(C(F)(F)F)on3)s2)cc1 | inactive |
| O=C(Cn1cnc2ccccc2c1=O)NNC(=O)c1ccccc1F | inactive |
| Cc1ccc(NS(=O)(=O)c2ccc3c(c2)NC(=O)CO3)cc1 | inactive |
| CCc1nn(CCCC(=O)NCc2ccccc2OC)c(=O)c2cc3occc3n12 | inactive |
| CCOC(=O)C1CCc2nc3ccccc3c(=O)n21 (stereo not given) | inactive |
| Cc1ccc(CN2C(=O)CCC2C(=O)NCCCN2CCCCC2C)cc1 (stereo not given) | inactive |
| Cc1ccc(S(=O)(=O)NCCc2nnc3ccc(SCc4cccnc4)nn23)cc1 | inactive |
| CCc1nnc(NC(=O)c2ccco2)s1 | inactive |
| CSCCC(NS(=O)(=O)c1ccc(C)cc1)C(=O)NCCc1c[nH]c2ccccc12 (stereo not given) | inactive |
| COC(=O)c1ccccc1NC(=O)CSc1nc2c(c(=O)[nH]1)CCC2 | inactive |
| CNc1ncnc2ccc(-c3cccc(NS(C)(=O)=O)c3)cc12 | 18.4 µM (active) |
| O=C(O)c1ccc(COCC(F)(F)F)cc1 | inactive |
| O=C(O)c1ccccc1-c1ccccc1C(=O)NCCc1ccccc1 | inactive |
| COc1ccc(CNC(=O)CN2C(=O)c3ccccc3S2(=O)=O)cc1 | inactive |
| COc1cccc(C2CC(c3ccccc3)=NN2S(=O)(=O)c2ccccc2)c1OC (stereo not given) | 25.9 µM (active) |
| CC(C)(C)OC(=O)N1CCC(NC(=O)c2[nH]cnc2C(=O)N[C@@H](Cc2ccccc2)C(=O)OCc2ccccc2)CC1 | 13 µM (active) |
| O=C(O)CCn1c(O)c(C=C2N=c3ccccc3=N2)sc1=S | 18.4 µM (active) |
| OCCCNC(c1ccccc1)c1ccc(O)cc1 (stereo not given) | inactive |
| CCCN1CNC(=S)N(CCc2ccccc2)C1 | inactive |
| CC(C)[C@@H]1NC(=O)[C@H](Cc2ccccc2)NC(=O)[C@@H](CC(=O)O)NC(=O)CNC(=O)[C@H](CCCNC(=N)N)NC1=O | inactive |
